The record followed here is PubChem BioAssay (EPA / NIEHS).

The nature of assay [1]: CCTE_Shafer_MEA_acute_per_network_burst_spike_number_std: CCTE's Neural Acute Assay for Standard Deviation of Number of Spikes in a Network Burst, Shafer Lab (AID 2284020).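 Note: fitted for decrease in spike-number SD versus DMSO so actives lower it.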 The essentials:
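Rat cortical cultures, DIV 13/15, 37 C; 20-min stabilisation, 40-min baseline, compound 0.03-40 uM, 40-min re-record. Spikes detected at 8x rms noise (300-5000 Hz band-pass). Readout: % change from baseline in per-burst spike-number SD.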

Assay [2] can be described thus: CCTE_Shafer_MEA_acute_per_network_burst_electrodes_number_mean: CCTE's Neural Acute Assay for Mean Number of Electrodes in a Network Burst, Shafer Lab (AID 2284021).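 Note: curves fitted for decreases only so hits reduce electrodes per burst.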 The essentials: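 Percent change from baseline was computed as mean electrode count per network burst, comparing 40 min recordings before and during compound (0.03-40 uM) exposure. Cultures were rat cortical neurons at DIV 13 or 15, recorded on MEAs at 37 C with an adaptive 8x rms threshold.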

Assay [3] is described as follows: CCTE_Shafer_MEA_acute_network_burst_percentage: CCTE's Neural Acute Assay for Percentage of Network Bursts, Shafer Lab (AID 2284022).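 Note: curves fitted for loss so actives lower network burst percentage.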 In a few lines: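 Network burst percentage (spikes in network bursts divided by total spikes) recorded at 37 C over 40 min baseline and 40 min after compound, 0.03-40 uM, in rat cortical cultures at DIV 13 or 15. Analysed as percent change from baseline versus DMSO.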

Assay [4] can be described thus: CCTE_Shafer_MEA_acute_cross_correlation_area: CCTE's Neural Acute Assay for Area of Cross Correlation, Shafer Lab (AID 2284024).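 For outcome: rat primary cortical neuron networks on 48-well MEA at DIV 13 or 15 with 40 min exposure.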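 Note: area under pooled inter-electrode spike cross-correlation near zero lag as percent change from own baseline; curves fitted for loss of cross-correlation area so actives lower synchrony.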 In a few lines: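 Percent change in well-wide cross-correlation area (window around zero lag) between 40 min baseline and 40 min post-compound recordings, 37 C; rat cortical cultures on MEA at DIV 13 or 15, dosed 0.03-40 uM, wells needing >/= 10 active electrodes.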

Assay [5] in a line: CCTE_Shafer_MEA_acute_cross_correlation_HWHM: CCTE's Neural Acute Assay for Cross Correlation at Half Width at Half Maximum, Shafer Lab (AID 2284026).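 For outcome: spontaneous network firing of rat primary cortical neurons on multiwell microelectrode arrays.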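 Note: percent change per well from pre-dose baseline in spike cross-correlogram half width; hits are a decrease in cross-correlogram half width relative to DMSO.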 In a few lines:
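Per-well percent change in cross-correlogram half width at half maximum, derived from 40-min recordings before and after compound (0.03-40 uM) at 37 C. Cultures were rat cortical neurons, DIV 13 or 15, with adaptive spike detection at 8x rms.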

A short description of assay [6]: CCTE_Shafer_MEA_dev_firing_rate_mean: CCTE's Neural Network Formation Assay for Mean Firing Rate, Shafer Lab (AID 2284031).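 For AC50: curve fitted for loss of firing so AC50 reflects decreased mean firing rate.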 The essentials: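 Steps: seed rat cortical cells (1.5 x 10^5/well) with laminin on PEI-coated MEA; dose day 0; record DIV 5/7/9/12, full media and compound exchange after DIV 5 and 9 recordings; compute well-mean firing rate AUC.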
Assay [7] is described as follows: CCTE_Shafer_MEA_dev_per_burst_spike_percent: CCTE's Neural Network Formation Assay for Percent of Spikes in a Burst, Shafer Lab (AID 2284032).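 For AC50: fitted as a decrease in burst spike percentage below DMSO baseline.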 In a few lines:
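Value is trapezoidal AUC over recordings on days 5, 7, 9 and 12 of the well-mean fraction of spikes falling in single-electrode bursts; rat cortical cultures exposed continuously from plating, treatment renewed DIV 5 and 9, fitted downward against DMSO.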

The nature of assay [8]: CCTE_Deisenroth_AIME_384WELL_CTox_Inactive: Cytotoxicity Assessment (CTOX) in CCTE's 384-well Estrogen Receptor Transactivation Assay without AIME metabolic competence (metabolism negative), Deisenroth Lab (AID 2284039; active = hit-call score of the fitted dose curve at least 0.9, where 1 is the maximum;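 note: cell viability via live-cell protease substrate cleaved to fluorescent probe; cells exposed 24 h to medium preincubated 2 h with alginate-water beads without S9; loss of fluorescence signal means loss of viability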). The essentials:
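Fluorescence from a live-cell protease substrate, read after 24 h in VM7Luc4E2 cells, indicated viability. Test medium came from a 2 h AIME step without hepatic S9 (alginate-water microspheres); concentrations spanned 0.002 - 200 uM, single technical replicate per run.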

Assay [9] addresses Estrogen receptor (Homo sapiens) (UniProt P03372). In words: CCTE_Deisenroth_AIME_384WELL_LUC_Active: CCTE's 384-well Estrogen Receptor Transactivation Assay with AIME metabolic competence (ERTA luciferase; metabolism positive), Deisenroth Lab (AID 2284030; active = hit-call score of the fitted dose curve at least 0.9, where 1 is the maximum). In a few lines: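 VM7Luc4E2 breast cells were given, for 24 hours, medium pre-incubated for 2 hours with parent chemical (0.002-200 uM, 10 concentrations) and alginate-encapsulated phenobarbital/beta-naphthoflavone-induced rat hepatic S9. Luciferase gain of signal was fitted against 17beta-estradiol; n=4 or more.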

For assay [10] the target is unchanged. As to the kind of experiment: CCTE_Deisenroth_AIME_384WELL_LUC_Inactive: CCTE's 384-well Estrogen Receptor Transactivation Assay without AIME metabolic competence (ERTA luciferase; metabolism negative), Deisenroth Lab (AID 2284038; active = hit-call score of the fitted dose curve at least 0.9, where 1 is the maximum;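 note: VM7Luc4E2 breast cells given medium preincubated 2 h with S9-free microspheres; hits raise estrogen receptor luciferase signal so potencies reflect agonists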). The essentials: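 VM7Luc4E2 ER transactivation, luciferase bioluminescence after 24 h, using medium pre-incubated 2 h with S9-free alginate microspheres. Concentrations 0.002–200 uM; gain of signal fitted relative to 17beta-estradiol.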

Values joined by “and” are separate entries in the source; they are usually repeats but may differ in a detail not shown here. Equal entries are not always repeated. Inconclusive results are not listed. Active and inactive are the calls of the source. Rule for the calls, unless noted: active = hit-call score of the fitted dose curve at least 0.9, where 1 is the maximum; inactive = score below 0.9.

Chain of Estrogen receptor (Homo sapiens) (P03372 whole entry, looked up): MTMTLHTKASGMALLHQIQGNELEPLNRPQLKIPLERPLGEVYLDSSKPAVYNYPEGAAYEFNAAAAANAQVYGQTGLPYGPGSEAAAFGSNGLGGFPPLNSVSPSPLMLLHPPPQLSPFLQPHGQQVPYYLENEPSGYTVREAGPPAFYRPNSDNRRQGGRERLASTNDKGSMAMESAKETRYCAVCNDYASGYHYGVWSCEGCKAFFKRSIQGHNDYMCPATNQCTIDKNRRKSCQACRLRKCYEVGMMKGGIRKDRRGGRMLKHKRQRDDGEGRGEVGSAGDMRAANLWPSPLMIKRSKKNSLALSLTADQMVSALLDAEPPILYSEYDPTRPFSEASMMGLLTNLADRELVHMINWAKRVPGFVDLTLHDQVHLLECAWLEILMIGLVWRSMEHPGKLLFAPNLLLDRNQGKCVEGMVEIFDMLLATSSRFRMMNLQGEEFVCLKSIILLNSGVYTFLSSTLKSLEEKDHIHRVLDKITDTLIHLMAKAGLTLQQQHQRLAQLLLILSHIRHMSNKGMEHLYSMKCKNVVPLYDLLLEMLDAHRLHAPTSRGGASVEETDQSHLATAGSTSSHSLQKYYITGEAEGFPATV

On to `COCCc1ccc(OCC(O)CNC(C)C)cc1` (stereo unspecified), for which the result in [1], in [2], in assay [3], in assay [4], in assay [5] and in assay [6] was inactive. Moreover, in [7], the molecule was classed as inactive.

Consider `Nc1ccccc1[N+](=O)[O-]`, for which the result in assay [8] was inactive.

The term AC50 denotes the midpoint of the concentration-response curve, whichever way the signal moves. Consider `Oc1c(Cl)cc(Cl)c(Cl)c1Cc1c(O)c(Cl)cc(Cl)c1Cl`, for which the half-maximal activity concentration (AC50) was 153 nM (active) in assay [1]; 540 nM (active) in assay [2]; 454 nM (active) in assay [3]; 127 nM (active) in assay [4]; 894 nM (active) and 1.28 µM (active) in [6]; 1.16 µM (active) and 954 nM (active) in [7]. The result in assay [5] was inactive.

Regarding `CCCCCCCCSCCO`, the outcome in assay [8] was inactive.

Turning to `Oc1ccc2cc(SSc3ccc4cc(O)ccc4c3)ccc2c1`, the call in assay [8] was inactive.

In the case of `O=C(O)c1ccc(O)cc1`, the result in assay [8] was inactive.

With `CCOC(=O)C(C#N)=C(c1ccccc1)c1ccccc1`, the result in assay [1], in [2], in [3], in [4] and in [5] was inactive.

Take `CS(=O)(=O)OCCCCOS(C)(=O)=O`: the molecule was classed as inactive in assay [9], in assay [6], in assay [7] and in [10].

For `C=C(C)[C@@H]1CC=C(C)C(=O)C1`, in assay [8], the result was inactive.

On to `CCOC(=O)C1OC1c1ccccc1` (stereo unspecified), for which the molecule was called inactive in assay [8].

Take `O=P(O)(O)O`: the result in assay [8] was inactive.

`O=CN1CCOCC1`: the molecule was called inactive in assay [1], in assay [2], in assay [3], in assay [4] and in [5].

For `CC(C)CCCCCCc1ccc(OCCOCCO)cc1`, the molecule was classed as inactive in assay [9], in [10] and in [8].

Take `CN(C)CCOC(C)(c1ccccc1)c1ccccn1` (stereo unspecified): the outcome in assay [6] and in assay [7] was inactive.

Take `CCCCCCC(CO)CCCC` (stereo unspecified): the molecule was called inactive in assay [1], in assay [3] and in assay [4]. For the same molecule, the concentration at half-maximal activity (AC50) was 77.4 nM (active) in assay [2] and 4.38 µM (active) in assay [5].

For the molecule `COCCOCCOCCO`, the molecule was classed as inactive in [6], in assay [7] and in assay [8].

Regarding `Clc1ccc(C(c2ccccc2Cl)C(Cl)Cl)cc1` (stereo unspecified), the AC50 in assay [8] was 152 µM (active).

Consider `O=C1OC(=O)c2c(Cl)c(Cl)c(Cl)c(Cl)c21`, for which the molecule was called inactive in assay [8].

With `CC(C)CC(C)CC(O)CC(C)C` (stereo unspecified), the molecule was classed as inactive in [8].
